Source: PubChem BioAssay (NCI)
Several values for one entry are separate records, joined by “and”; a condition that tells them apart may be missing. Equal values may be shown once. About 83,000 compounds went through this panel and 20% of them were active in at least one assay; those are over-represented in the sample as a whole.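 Cell lines were cultured in 96-well plates, exposed to a single compound concentration, and assessed for percent growth 48 hours later.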 Activity calls are given as the source filed them. The calls were made as follows: active = growth percent below 10; inactive = the rest.

Test system: HL-60(TB) leukemia
Assay: NCI-60 one-dose screen, 48 h (100 = growth as untreated, 0 = no growth, -100 = all killed)
Conditions: 10 µM unless noted

| SMILES | growth |
| --- | --- |
| Cc1cc(=O)oc2c1ccc1oc(C#N)c(C)c12 | 107% (inactive) |
| CC(C)OC(=O)c1ccc2[nH]c(O)c(C(=Nc3ccc(N(C)C(=O)CN4CCN(C)CC4)cc3)c3ccccc3)c2c1 | -50.2% (active) |
| O=c1nc2c(-c3nc4ccccc4s3)n[nH]n2c2sc3c(c12)CCCC3 | 99.4% (inactive) |
| O=C(O)c1ccc(-n2cc(CNc3ccc(Cl)cc3)c(-c3ccccc3)n2)cc1 | 95% (inactive) |
| O=C(c1cc2ccccc2o1)c1nn(-c2ccccc2)/c(=N/N=Cc2cn(-c3ccccc3)nc2-c2cc3ccccc3oc2=O)s1 | 98.2% (inactive) |
| CC(C)(C)CC(C)(C)c1ccc(OCCOCCSC(=N)N)cc1 | -51.7% (active) |
| CN1CCN(c2ccc(C(=O)Nc3cccc(C#Cc4cccc5[nH]nc(N)c45)c3)cc2C(F)(F)F)CC1 | -36.1% (active) |
| CCOC(=O)c1ccc(Nc2sc(C(=O)c3ccc(Br)cc3)c(N)c2C#N)cc1 | -2.85% (active) |
| CCN(CC)CCOc1ccc(/C=N/Nc2nc3c([nH]2)c(=O)n(C)c(=O)n3C)cc1 | 97.3% (inactive) and 115% (inactive) |
| CCOC(=O)C1=C(N)Oc2c(sc3c(C)cccc23)C1c1ccc(OC)cc1 (stereo not drawn) | 1.54% (active) |
| COc1cc(-c2nc(-c3nnc(-c4ccc(F)c(Cl)c4)o3)c3ccccn23)cc(OC)c1OC | 56.4% (inactive) |
| COc1cccc(C2C3=C(COC3=O)N(CCO)c3cc(OC)ccc32)c1 (stereo not drawn) | -25.9% (active) |
| Cc1ccc(Nc2c(C(N)=O)cnc3ccc(-c4csc(N)n4)cc23)cc1 | 109% (inactive) |
| CC(C)CC1NC(=O)C(CC(C)C)N(CO)C1=O (stereo not drawn) | 106% (inactive) |
| O=C(c1nn(-c2ccc(Cl)cc2)cc1O)n1nc(C(F)(F)F)cc1-c1ccccc1 | -14.8% (active) |
| COc1ccc(-c2cnnn2-c2nonc2-n2cccc2)cc1OC | 11% (inactive) |
| Nc1nc2c(nnn2C2CC(O)C(CO)O2)c(=O)[nH]1 (stereo not drawn) | 28.4% (inactive) |

| SMILES | growth |
| --- | --- |
| NC(=S)NN=C1CCC(C2CCCCC2)CC1 (stereo not drawn) | 91.2% (inactive) and 70.9% (inactive) |
| N#CCCN(NC(=O)OCc1ccccc1)C(=O)OCc1ccccc1 | 115% (inactive) |
| CCC1OC(OC)C=CC1=O (stereo not drawn) | 77% (inactive) |
| CC1CCCC(=O)O1 (stereo not drawn) | 102% (inactive) and 119% (inactive) |
| COc1ccc(NC(=O)CSc2nc(C)c(C(C)=O)n2-c2ccc(Cl)cc2)cc1 | 103% (inactive) |
| c1ccc2c(c1)Oc1cccnc1-n1nccc1-2 | 101% (inactive) |
| CC1(C)CC2=C3C=C[C@@H]4[C@@]5(C)CCC(=O)C(C)(C)[C@@H]5CC[C@@]4(C)[C@]3(C)CC[C@@]2(C(=O)O)CC1=O | 66.8% (inactive) |
| O=C1CSC2=NCCN12 | 106% (inactive) and 86.3% (inactive) |
| CC(C)(C#N)c1cc(F)cc(C(=O)Nc2cc(Nc3ncccc3-c3ncnc4nc[nH]c34)ccc2F)c1 | 13.9% (inactive) |
| N#CC1=C(Nc2ccccc2Cl)SC(c2ccccc2O)NC1=O (stereo not drawn) | 93.1% (inactive) |
| O=C1OC(c2ccc(-c3ccccc3)cc2)=C/C1=C/c1cccs1 | 75% (inactive) |
| CN(C)CCC(=O)c1ccc(Cl)cc1 | 113% (inactive) and 110% (inactive) |
| CCc1c(C(=O)N[C@@H]2c3cc(Cl)ccc3CC[C@@H]2O)[nH]c(C)c1C(C)=O | 103% (inactive) |
| Cc1nc2cncc(C#Cc3cncc(C(=O)Nc4ccc(CN5CCN(C)CC5)c(C(F)(F)F)c4)c3)c2nc1C | -8.15% (active) |
| COc1cc(/C=C/C(=O)Nc2cccnc2Nc2cc(OC)c(OC)c(OC)c2)cc(OC)c1OC | 89.1% (inactive) |
| O=[N+]([O-])c1ccccc1/C=N\Nc1ccccc1 | 82.5% (inactive) and 87.4% (inactive) |
